The record followed here is PubChem BioAssay AID504332 (National Center for Advancing Translational Sciences (NCATS), 2011).

The structures appear in SMILES notation. Among all 350,000 compounds or so, about 31,000 (8.9%) were called active. Not shown: some 15% with an inconclusive outcome. This is one part of a sample in which actives are shown more often than they occur. The call rests on the fitted dose curve; in most records, active means well fitted inhibition curve with a large enough effect; inconclusive means small, poorly fitted or top-dose-only effect; inactive means no such curve, though single readings can be large or run the other way.
On the % scale 0 is the no-effect control and ±100 the full control effect; potency means the concentration at half of the fitted maximal effect.

Sequence of Histone-lysine N-methyltransferase EHMT2 (Homo sapiens) (Q96KQ7 913-1193 limits assumed): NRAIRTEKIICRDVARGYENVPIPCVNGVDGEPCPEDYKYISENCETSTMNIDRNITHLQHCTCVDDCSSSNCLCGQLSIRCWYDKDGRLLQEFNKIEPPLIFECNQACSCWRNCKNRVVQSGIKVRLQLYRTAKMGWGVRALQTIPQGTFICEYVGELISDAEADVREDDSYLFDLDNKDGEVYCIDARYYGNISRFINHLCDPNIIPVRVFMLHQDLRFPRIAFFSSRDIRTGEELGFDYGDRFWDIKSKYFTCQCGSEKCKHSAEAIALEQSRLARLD

The experiment concerns the target Histone-lysine N-methyltransferase EHMT2 (Homo sapiens) (UniProt Q96KQ7). Kind of experiment: qHTS Assay for Inhibitors of Histone Lysine Methyltransferase G9a. Further: nearly all actives have a fitted effect of over 75% in size. Conditions: G9a H3K9 monomethylation, AlphaScreen, 2 h; series mostly up to 59 µM; activity, negative = inhibition: at the top concentration. In short, it runs like this:
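Signal arises when biotinylated H3K9 peptide, once monomethylated, bridges streptavidin donor and antibody-captured acceptor beads. Enzyme at 20 nM was preincubated 15 min with test compounds; peptide 500 nM and SAM 20 uM then reacted for 2 h.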
With `CCc1cccc(C)c1NC(=S)N(CCCN1CCN(C)CC1)Cc1cccs1`, the “activity, negative = inhibition” value is 112% (inactive).
For `Cc1ccc(C(=O)NC(=S)NCCN2CCOCC2)cc1`, the “activity, negative = inhibition” value is -39.8% (inactive).
For `NS(=O)(=O)c1ccc(NC(=O)COc2ccc(S(=O)(=O)NC3CCCCC3)cc2)cc1`, the “activity, negative = inhibition” value was 3.03% (inactive).
On to `O=C(NNS(=O)(=O)c1ccc(F)cc1)c1cnccn1`, for which the Potency is 10 µM (active).
For the compound `C/C=C/c1ccc(OCCCCN2CCC(C)CC2)c(OC)c1`, the activity, negative = inhibition was -45.5% [at 102 µM] (inactive).
The same measure, in the same setting: with `Cc1ccc(CN2CC(C(=O)N3CCN(S(=O)(=O)c4ccccc4)CC3)CC2=O)cc1` (centres undefined) the figure was -21.6% [at 102 µM] (inactive).
With `COC(=O)Cc1ccc(OCC(=O)NC2CCCC2)cc1`, the “activity, negative = inhibition” value is -25.2% [at 102 µM] (inactive).
The same measure, in the same setting: to `CCN1CCN(C(=O)CSc2ccc(C)cc2)CC1` belongs 8.84% [at 102 µM] (inactive).
As for `Cc1ccc(NC(=O)CSc2nc3c(c(=O)[nH]2)CN(Cc2ccc4c(c2)OCO4)CC3)cc1C`, the “activity, negative = inhibition” value is -35.4% (inactive).
As for `Cc1cccc(N2C(=O)SC(N(CC(=O)O)c3cccc(C)c3)C2=O)c1` (centres undefined), the “activity, negative = inhibition” value was -87.4% [at 102 µM] (inactive).
As to `CCN(CC)C(CNC(=O)CSc1nnnn1-c1cccc(F)c1)c1ccco1` (centres undefined), the “activity, negative = inhibition” value was 5.11% [at 12.7 µM] (inactive).
Turning to `CCOC(=O)c1c(-c2ccccc2)csc1NC(=S)NC(=O)c1ccccc1`, the “activity, negative = inhibition” value was -11.6% (inactive).
Turning to `Cn1c(C(=O)NCCCN2CCN(c3cccc(Cl)c3)CC2)cc2c(=O)n(C)c3ccccc3c21`, the Potency is 7.94 µM (active).
Regarding `CN(CC(=O)Nc1c(Cl)cccc1Cl)C(=O)CC1OC(=O)c2ccccc21` (centres undefined), the “activity, negative = inhibition” value is -2.24% (inactive).
For the compound `CSc1ccc(CCNC(=O)c2cnn(-c3ccccc3)c2-n2cccc2)cc1`, the “activity, negative = inhibition” value was 3.56% (inactive).
For `Cc1ccccc1NC(=O)Cc1nc(COC(=O)c2cccnc2Cl)cs1`, the “activity, negative = inhibition” value was -9.65% (inactive).
For `COc1ccc(OC)c(/C=C/C(=O)c2ccc3c(c2)OCO3)c1`, the activity, negative = inhibition was 13.7% [at 12.7 µM] (inactive).
For `Cc1ccccc1CSc1nc(-c2ccccc2)nc2c1Cc1c(CO)cnc(C)c1O2`, the “activity, negative = inhibition” value was 0.451% (inactive).
On the same count and under the same terms, to `O=C(CN1CCC(O)(c2cccc(C(F)(F)F)c2)CC1)NCCc1ccccc1` belongs 13.3% (inactive); to `CCCN(CC(=O)Nc1ccccc1C)C(=O)c1cc(=O)[nH]c2ccccc12`, -4.7% [at 102 µM] (inactive).
On to `Cc1ccc(NC(=O)C(C)OC(=O)Cc2c[nH]c3ccccc23)cc1S(=O)(=O)N1CCOCC1` (centres undefined), for which the Potency was 35.5 µM (active).
As for `Cc1cc(/C=N/NC(N)=O)c(C)n1C1CCCCC1`, the Potency was 50.1 µM (active).
With `Brc1ccc(-c2csc(N/N=C/c3cccnc3)n2)cc1`, the Potency was 14.1 µM (active).
As to `CC1CCC(CN2CCN=C2N(C)C)CC1` (centres undefined), the activity, negative = inhibition was 11.1% [at 12.7 µM] (inactive).
The same measure, in the same setting: with `CCOc1ccc(C(=O)COC(=O)c2ccc(-n3cnnn3)cc2)cc1` the figure was 51.5% [at 102 µM] (inactive).
Consider `O=c1c(-c2cccc(Cl)c2)c[nH]n1-c1ccccc1`, for which the activity, negative = inhibition is 3.35% [at 2.33 µM] (inactive).
For the compound `CCOc1cccc(CC(=O)N2CCc3c([nH]c4ccccc34)C2c2ccc(F)cc2)c1OCC` (centres undefined), the “activity, negative = inhibition” value was -36.5% (inactive).
Consider `Nc1nc(SCC(=O)NNc2c(Cl)cc(Cl)cc2Cl)n[nH]1`, for which the Potency was 10 µM (active).
On to `CCc1cc(C(=O)Nc2nnc(C3CC3)s2)sc1C`, for which the “activity, negative = inhibition” value was 5.21% [at 12.7 µM] (inactive).
Consider `Cc1cc(C)n2nc(C(=O)OCC(=O)N(CCC#N)c3ccc(F)cc3)nc2n1`, for which the activity, negative = inhibition was 12.1% [at 0.501 µM] (inactive).
Turning to `Cc1cc(C)cc(NC(=O)C(OC(=O)c2ccc(O)cc2)c2ccccc2)c1` (centres undefined), the “activity, negative = inhibition” value is -7.57% [at 12.7 µM] (inactive).
For `CC(c1nnc(SCC(=O)Nc2sccc2C#N)n1-c1ccc(Cl)cc1)N(C)C` (centres undefined), the Potency is 50.1 µM (active).
With `CCOc1ccc(/C=N\NC(=O)c2c(C)nc3cc(C)ccn23)cc1`, the activity, negative = inhibition is 18% [at 0.501 µM] (inactive).
As for `CCCCCCn1c(CN2CCCC(C)C2)nc2c1c(=O)n(C)c(=O)n2C` (centres undefined), the “activity, negative = inhibition” value is -8.22% (inactive).
In the case of `CN(C)CCn1c2c(c(SCC(=O)NCc3ccccc3)nc1=O)CCC2`, the “activity, negative = inhibition” value was -1.82% [at 102 µM] (inactive).
On to `CCCCN(C)c1nnc(NC(=O)Nc2ccc(Br)c(C)c2)s1`, for which the “activity, negative = inhibition” value was -8.76% (inactive).
Consider `O=C(CSc1nccn1C1CCCC1)Nc1cc(C(F)(F)F)ccc1Cl`, for which the Potency is 12.6 µM (active).
On to `COc1ccc(NC(=O)Cn2c(-c3ccc(OC)cc3)cn(-c3ccc(C)cc3)c2=O)cc1`, for which the “activity, negative = inhibition” value is -31.1% [at 12.7 µM] (inactive).
Same read-out and setting: to `COc1ccc(-n2c(SCC(=O)NCc3cccs3)nnc2-c2ccoc2C)cc1` belongs -7.6% [at 12.7 µM] (inactive).
In the case of `COc1ccc(OC)c(NC(=O)CN2CCCN(Cc3cc(C)ccc3C)S2(=O)=O)c1`, the “activity, negative = inhibition” value is 0.769% (inactive).
For `CCOc1cc(N2CCOCC2)c(OCC)cc1NC(=O)COc1cccc2cccnc12`, the “activity, negative = inhibition” value was 16.3% (inactive).
For `C=CCn1c(COc2ccccc2C)nnc1SCC(=O)O`, the “activity, negative = inhibition” value was -44.1% (inactive).
For the compound `O=c1c2cc(-c3ccccc3)sc2nc2n1N=C(c1cccs1)CS2`, the Potency was 11.2 µM (active).
Consider `O=C(CCNC(=O)c1ccc(Cl)cc1)NC1CCCc2ccccc21` (centres undefined), for which the “activity, negative = inhibition” value was 15.5% [at 2.33 µM] (inactive).
On to `C=CCn1c(-c2sc(-c3ccccc3)nc2C)n[nH]c1=S`, for which the Potency was 3.16 µM (active).
Turning to `COc1ccc(-c2cc(C(=O)N3CCN(Cc4ccc5c(c4)OCO5)CC3)on2)cc1OC`, the activity, negative = inhibition is -12.3% [at 102 µM] (inactive).
Consider `COc1ccc(C(=O)NC(=S)NNC(=O)CCc2ccccc2)cc1`, for which the “activity, negative = inhibition” value is 28.9% [at 0.0925 µM] (inactive).
Consider `CCC1=C/C(=C\c2ccc3c(c2)OCO3)C(=O)S1`, for which the Potency was 11.2 µM (active).
As to `COc1ccc(CNc2nc(-c3ccc(Cl)cc3)cc(C(F)(F)F)n2)cc1`, the “activity, negative = inhibition” value is 195% (inactive).
